tim10-1 inh = tim10-1 yeast growth inhibition; S. cerevisiae tim10-1 ts strain growth, BacTiter-Glo, 24 h; inhibition, % at 20 µM; 2.2% of 330,000 active;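 active = inhibition of at least 40%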;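 note: mutant grown at 25 °C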
MPTP block = blocks calcium-induced mitochondrial swelling; inhibition, % at 10 µM; 1.4% of 360,000 active; isolated mouse mitochondria, Ca2+ swelling absorbance, 30 min;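 active = inhibition of 50% or more, scaled per plate between neutral and stimulator controls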
Mdm2-MdmX inh = disrupts the human Mdm2-MdmX interaction; O15151+Q00987; SaOS-2 split-luciferase Mdm2/MdmX complementation, luminescence; inhibition, % at 8 µM; 3% of 330,000 active;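 active = inhibition of at least 50% at 8 µM in the primary screen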
Target sequence (O15151 whole entry, looked up): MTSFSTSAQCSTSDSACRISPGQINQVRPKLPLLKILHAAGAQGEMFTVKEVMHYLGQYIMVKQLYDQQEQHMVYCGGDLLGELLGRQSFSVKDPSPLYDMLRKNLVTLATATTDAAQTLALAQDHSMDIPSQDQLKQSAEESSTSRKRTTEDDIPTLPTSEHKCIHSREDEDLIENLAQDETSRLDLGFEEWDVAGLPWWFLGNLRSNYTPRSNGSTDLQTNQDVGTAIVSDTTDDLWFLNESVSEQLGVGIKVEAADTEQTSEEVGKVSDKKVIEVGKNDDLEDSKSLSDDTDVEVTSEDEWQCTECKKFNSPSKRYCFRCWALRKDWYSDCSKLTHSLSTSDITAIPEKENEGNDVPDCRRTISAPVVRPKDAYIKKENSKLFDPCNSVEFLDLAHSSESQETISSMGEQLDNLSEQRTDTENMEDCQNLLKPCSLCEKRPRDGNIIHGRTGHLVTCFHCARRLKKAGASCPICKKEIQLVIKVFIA
Target sequence (Q00987 whole entry, looked up): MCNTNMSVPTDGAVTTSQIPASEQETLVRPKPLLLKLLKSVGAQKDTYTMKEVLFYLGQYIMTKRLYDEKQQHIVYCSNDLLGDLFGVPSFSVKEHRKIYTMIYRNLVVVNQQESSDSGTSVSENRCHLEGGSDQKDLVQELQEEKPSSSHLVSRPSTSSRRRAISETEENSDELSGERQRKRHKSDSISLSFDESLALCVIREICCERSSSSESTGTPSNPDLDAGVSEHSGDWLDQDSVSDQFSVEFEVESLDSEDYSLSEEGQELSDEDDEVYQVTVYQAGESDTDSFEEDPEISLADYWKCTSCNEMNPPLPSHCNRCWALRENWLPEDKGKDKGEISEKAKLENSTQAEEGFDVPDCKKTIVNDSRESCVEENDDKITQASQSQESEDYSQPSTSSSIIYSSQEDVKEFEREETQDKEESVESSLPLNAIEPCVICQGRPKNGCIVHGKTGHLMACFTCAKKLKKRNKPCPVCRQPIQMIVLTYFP
TIM10 inh = TIM10 yeast growth inhibition | S. cerevisiae TIM10 strain growth, BacTiter-Glo luminescence, 24 h | inhibition, % at 10 µM | 1.4% of 330,000 active;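 active = inhibition of 40% or more at the single tested concentration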;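 note: wild-type TIM10 isogenic control strain grown at permissive 25 °C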
tim23-1 inh = growth inhibitors of tim23-1 mutant yeast; S. cerevisiae tim23-1 growth, BacTiter-Glo luminescence, 24 h; inhibition, % at 20 µM; 1.3% of 330,000 active; AID 463212;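 active = growth inhibition of the mutant yeast at or above 50%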;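 note: temperature-sensitive mutant grown at 25 °C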
MPTP counter = membrane potential counter-screen of mitochondrial pore inhibitors. shares compounds with MPTP block. isolated mitochondria, Rhodamine 123 fluorescence. inhibition, % at 10 µM. 78% of 5,000 active. AID 624504; in the data active = inhibition above about 22%
MPTP abs DR = dose response confirmation of mitochondrial permeability transition pore inhibitors; shares compounds with MPTP block; isolated mitochondria swelling, absorbance; IC50, µM; 58% of 780 active; AID 651561; in the data active = IC50 below about 20 µM
MPTP counter DR = active in counter-screen for permeability transition pore inhibitors | AID 651564 | shares compounds with MPTP block | 49% of 780 active | isolated mitochondria counterscreen, fluorescence read-out | IC50, µM; in the data active = IC50 below about 80 µM
Each line names hits and unclear results; the compound was inactive in the other large screens (follow-up assays come after a bar, where shown). Hits are enriched below; roughly 6.3% of the tested compounds scored in any of these assays.

COC(=O)C1CCN(Cc2ccc(OCCCN3CCN(c4ccc([N+](=O)[O-])cc4)CC3)cc2)CC1	MPTP block 96 | MPTP counter 82
O=C(Nc1cccc(S(=O)(=O)Nc2ccccc2Cl)c1)c1ccc(Cl)nc1	MPTP block 62 | MPTP counter 56
Cc1ccccc1-n1ncc2c(SCC(=O)NC3CCCC3)ncnc21	MPTP block 80 | MPTP counter 28
NS(=O)(=O)c1ccc(NC(=O)Cc2cccs2)cc1	none
CC1CCc2nc3ccccc3c(C(=O)OCC(=O)NC3CCS(=O)(=O)C3)c2C1 (configuration not stated)	none
COC(=O)c1c(N2C(=O)CC(Sc3ccccc3C(=O)O)C2=O)sc(C)c1C (configuration not stated)	none
CCc1nnc(NC(=O)c2ccc3c(=O)n4c(nc3c2)CCC4)s1	none (no result: tim10-1 inh, Mdm2-MdmX inh, TIM10 inh, tim23-1 inh)
CC(C)C(=O)N1CCC1(C)C(=O)Nc1cc(-c2ccccc2)nn1C (configuration not stated)	none (no result: tim10-1 inh, Mdm2-MdmX inh, TIM10 inh, tim23-1 inh)
CCOc1ccc(CN(C)Cc2cc(=O)oc3c(C)c(C)ccc23)cc1OC	MPTP block 52 (no result: tim10-1 inh, Mdm2-MdmX inh, TIM10 inh, tim23-1 inh) | MPTP counter 85
CCCOc1cccc(C(=O)NC(=S)Nc2ccc(N3CCN(C)CC3)cc2)c1	MPTP block 76.4 | MPTP counter inactive | MPTP abs DR 7.12 | MPTP counter DR 38.7
COc1ccc(C(=O)c2c(-c3ccc(OC)cc3)oc3ccccc23)cc1	none
COc1ccc(C(O)c2nc(-c3ccncc3)cs2)cc1 (configuration not stated)	MPTP block 57 (no result: tim10-1 inh, Mdm2-MdmX inh, TIM10 inh, tim23-1 inh) | MPTP counter 66
Cc1cccc(C)c1NC(=O)C1(C)CN(S(C)(=O)=O)CC(=O)N1Cc1cccs1 (configuration not stated)	none (no result: tim10-1 inh, Mdm2-MdmX inh, TIM10 inh, tim23-1 inh)
COc1ccccc1N(C(C)=O)C1=C(Cl)C(=O)c2ccccc2C1=O	MPTP block 51.0 (no result: tim10-1 inh, Mdm2-MdmX inh, TIM10 inh, tim23-1 inh) | MPTP counter 94.8
Cc1ccc(-c2cc(C(=O)Nc3ccc(S(=O)(=O)N4CC(C)OC(C)C4)cc3)[nH]n2)c(O)c1 (configuration not stated)	MPTP block 51 | MPTP counter 69
CCOc1ccc(NC(=O)Nc2cc(OCC(F)(F)F)cc(OCC(F)(F)F)c2)cc1	MPTP block 80.4 | MPTP counter 70.5
S=C(NCc1cccnc1)Nc1ccc(Oc2ccc(Cl)cc2)cc1	MPTP block 80.1 | MPTP counter 66.1
COc1ccccc1CNS(=O)(=O)c1ccc(-c2cc(C)no2)cc1	none
O=C(NCc1ccccc1)c1cc(-c2cccc(O)c2)on1	MPTP block 113 | MPTP counter inactive | MPTP abs DR 4.3 | MPTP counter DR 19
O=C(c1ccccc1)c1ccc(Cn2cc(-c3ccccc3)nn2)cc1	MPTP block 84.6 | MPTP counter 98.8
N#C/C(=C(/O)CCl)c1nc2c(s1)CCc1ccccc1-2	MPTP block 55.2 | MPTP counter 78.2
COCCN(CCOC)Cc1cc(=O)oc2ccccc12	none (no result: tim10-1 inh, Mdm2-MdmX inh, TIM10 inh, tim23-1 inh)
Oc1c(C=C2N=c3ccccc3=N2)sc(=S)n1C1CCCC1	MPTP block 83 | MPTP counter 50
O=C(Nc1ccccc1)Nc1ccc2nnsc2c1	MPTP block 83 | MPTP counter 72
CCN(CC)CCN(C(=O)c1ccc2ccccc2c1)c1nc2ccc(F)cc2s1	none
Cc1cccc(C)c1NC(=O)C(c1ccccc1)n1c(-c2ccccc2)nc2ccccc21 (configuration not stated)	none (no result: tim10-1 inh, Mdm2-MdmX inh, TIM10 inh, tim23-1 inh)
Cc1ccc(C(c2nnnn2C2CCCCC2)N2CCc3ccccc32)cc1 (configuration not stated)	none
N#Cc1ccc(Sc2nc3ccccc3[nH]2)cc1C#N	none
COc1cccc(OCC(O)CN2CCC(Cc3ccccc3)CC2)c1 (configuration not stated)	MPTP block 56.2 | MPTP counter inactive | MPTP abs DR 19.3 | MPTP counter DR 61.8
Nc1[nH]c(C(=O)c2ccccc2)c(-c2ccc(Cl)cc2Cl)c1C(=O)NCCc1c[nH]c2ccccc12	none (no result: tim10-1 inh, Mdm2-MdmX inh, TIM10 inh, tim23-1 inh)
COCCN(CC(=O)Nc1cccc(C)c1C)C(=O)/C=C/c1ccc2c(c1)OCCO2	none (no result: tim10-1 inh, Mdm2-MdmX inh, TIM10 inh, tim23-1 inh)
O=C(Nc1ccc(Cl)cc1)Nc1nnc(Cc2ccc([N+](=O)[O-])cc2)s1	MPTP block 82.6 | MPTP counter 63.5
Cc1ccc(Nc2nc(NCCCN3CCOCC3)nc(N)c2[N+](=O)[O-])cc1C	MPTP block 67 | MPTP counter inactive | MPTP abs DR inactive | MPTP counter DR inactive
CCN1CCN(C(c2cccnc2)c2c(NC(=O)c3ccco3)sc(C)c2C)CC1 (configuration not stated)	none
S=C(NCc1ccccc1)NCc1ccc(CNC(=S)NCc2ccccc2)cc1	MPTP block 78.6 | MPTP counter 90.2
CC(=O)c1ccc(N2CCN(c3ccccc3O)CC2)c([N+](=O)[O-])c1	MPTP block 85 | MPTP counter 81
CC(=O)c1ccc(OC2(C)CCN(Cc3cc4ccccc4[nH]3)C2)cc1 (configuration not stated)	none (no result: tim10-1 inh, Mdm2-MdmX inh, TIM10 inh, tim23-1 inh)
CCOc1ccc(NC(=S)Nc2ccc3nsnc3c2)cc1	MPTP block 85.5 | MPTP counter 77.1
Cc1ccc(C(=O)Nc2cccc(C(=O)NCc3ccccc3)c2)o1	none
CCSc1nnc(NC(=O)Nc2cccc(C)c2)s1	MPTP block 82.4 | MPTP counter 83.7
C[C@H]1CCCCO[C@H](CN(C)C(=O)C2CCCCC2)[C@@H](C)CN([C@@H](C)CO)C(=O)c2cc(NC(=O)NC3CCCCC3)ccc2O1	none (no result: tim10-1 inh, Mdm2-MdmX inh, TIM10 inh, tim23-1 inh)
CC(=O)Nc1ncc(Cc2cc(Cl)ccc2Cl)s1	none
O=C(Cc1ccc(Cl)cc1)Nc1cccc(S(=O)(=O)Nc2ccccc2F)c1	MPTP block 60 | MPTP counter 64
COc1ccc(C(=O)N2CCCCC2c2cc(C(=O)NCc3ccc(F)cc3)no2)cc1 (configuration not stated)	none (no result: tim10-1 inh, Mdm2-MdmX inh, TIM10 inh, tim23-1 inh)
C=CCNC(=O)/C(C#N)=C/c1ccc(C)o1	none
Cc1cc(Nc2ccccc2)n(-c2cccc(Cl)c2)n1	none
CN1/C(=C/c2cc[n+](C)c3ccccc23)C=Cc2ccccc21	MPTP block 75 (no result: tim10-1 inh, Mdm2-MdmX inh, TIM10 inh, tim23-1 inh) | MPTP counter 59
CNCCC=C1c2ccccc2CCc2ccccc21	MPTP block 86.0 | MPTP counter inactive | MPTP abs DR 6 | MPTP counter DR inactive
c1ccc2c(c1)ccc1ccccc12	none
O=C(CCc1ccc(S(=O)(=O)NCCc2ccccc2)cc1)N1CCN(Cc2ccc3c(c2)OCO3)CC1	MPTP block 54 | MPTP counter 24
N=c1c(S(=O)(=O)c2ccc(Cl)cc2)cc2c(=O)n3ccccc3nc2n1CCN1CCOCC1	MPTP block 59.6 | MPTP counter inactive | MPTP abs DR inactive | MPTP counter DR inactive
